Assay results reported in the supplement of paper PMC10849652.
Targets with a hit are over-represented here; the source holds about 8,800 in all. About 0.5% of all pairs of compound and target were hits.

Columns and labels:
Experiment in all cases: log2 fold change, soluble protein after heating vs DMSO (PISA); higher = thermal stabilisation; K562 lysate, 10 uM; active = over 0.2 and 3.5 SD of the protein, either way, in both replicates (recomputed)
nilotinib = compound: Cc1cn(-c2cc(NC(=O)c3ccc(C)c(Nc4nccc(-c5cccnc5)n4)c3)cc(C(F)(F)F)c2)cn1 [nilotinib]
Procedure, shortened: (§1)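 Dounce homogenisation of K562 pellets in PBS pH 7.4 with 1 mM MgCl2 produced a crude extract, used at 1 mg/mL protein. Exposure to 10 μM compound lasted 30 min, and aliquots were then heated for 3 min across 48°C-58°C, pooled and brought to 0.5% NP-40 at 4°C. The supernatant after 21,000xg for 90 min was quantified by TMTpro 16plex LC-MS/MS with channel sums equalised. Duplicate values are given as log-two fold change in thermal stability relative to solvent controls.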

[1] = compound: Cc1nc(Nc2n[nH]c3c2CN(C(=O)N[C@H](CN(C)C)c2ccccc2)C3(C)C)c2sccc2n1
Procedure, shortened: as §1

dasatinib = compound: Cc1nc(Nc2ncc(C(=O)Nc3c(C)cccc3Cl)s2)cc(N2CCN(CCO)CC2)n1 [dasatinib]
Procedure, shortened: as §1

[2] = compound: Cc1ncc(-c2ccnc(Nc3ccc(S(C)(=O)=O)cc3)n2)n1C(C)C
Procedure, shortened: as §1

[3] = compound: Cn1cc(-c2ccc3c(c2)CCN3C(=O)Cc2cccc(C(F)(F)F)c2)c2c(N)ncnc21
Procedure, shortened: as §1

quisinostat = compound: Cn1cc(CNCC2CCN(c3ncc(C(=O)NO)cn3)CC2)c2ccccc21 [quisinostat]
Procedure, shortened: as §1

tipifarnib = compound: Cn1cncc1[C@@](N)(c1ccc(Cl)cc1)c1ccc2c(c1)c(-c1cccc(Cl)c1)cc(=O)n2C [tipifarnib]
Procedure, shortened: as §1

[4] = compound: NC(=O)Nc1cc(-c2cccc(F)c2)sc1C(=O)N[C@H]1CCCNC1
Procedure, shortened: as §1

[5] = compound: NC(=O)c1cnc(N[C@@H]2CCCC[C@@H]2N)nc1Nc1cccc(-n2nccn2)c1
Procedure, shortened: as §1

[6] = compound: NC1(c2ccc(-c3nc4ccn5c(=O)[nH]nc5c4cc3-c3ccccc3)cc2)CCC1
Procedure, shortened: as §1

[7] = compound: NCC(=O)Nc1ccc(-n2nc(C(F)(F)F)cc2-c2ccc3c(ccc4ccccc43)c2)cc1
Procedure, shortened: as §1

vorinostat = compound: O=C(CCCCCCC(=O)Nc1ccccc1)NO [vorinostat]
Procedure, shortened: as §1

silmitasertib = compound: O=C(O)c1ccc2c(c1)nc(Nc1cccc(Cl)c1)c1ccncc12 [silmitasertib]
Procedure, shortened: as §1

[8] = compound: O=C1NC(=O)C(c2cnc3ccccn23)=C1c1cn2c3c(cc(F)cc13)CN(C(=O)N1CCCCC1)CC2
Procedure, shortened: as §1

entospletinib = compound: c1cn2cc(-c3ccc4cn[nH]c4c3)nc(Nc3ccc(N4CCOCC4)cc3)c2n1 [entospletinib]
Procedure, shortened: as §1

Measured: log2 fold change

RAB3IL1 (UniProt E9PK89)
inactive: nilotinib -0.039 | [1] -0.124 | dasatinib 0.08 | [2] 0.003 | [3] -0.084 | quisinostat 0.027 | tipifarnib 0.061 | [4] -0.086 | [5] -0.012 | [6] 0.157 | [7] 0.016 | silmitasertib 0.011 | [8] 0.079 | entospletinib -0.158
active: vorinostat -0.614

RETSAT (UniProt Q6NUM9)
inactive: dasatinib -0.1 | [3] -0.058 | [4] 0.152 | [5] -0.005 | [6] -0.051 | [7] -0.087 | vorinostat 0.17 | silmitasertib -0.016 | [8] 0.058 | entospletinib 0.036
active: quisinostat -0.485

ROBO2 isoform 3 (UniProt Q9HCK4)
inactive: quisinostat 0.052 | [4] 0.009 | [5] 0.043 | [6] 0.005 | vorinostat 0.136 | silmitasertib -0.019 | [8] -0.042

RNF170 (UniProt Q96K19)
UniProt Q96K19, sequence (Q96K19 whole entry, looked up): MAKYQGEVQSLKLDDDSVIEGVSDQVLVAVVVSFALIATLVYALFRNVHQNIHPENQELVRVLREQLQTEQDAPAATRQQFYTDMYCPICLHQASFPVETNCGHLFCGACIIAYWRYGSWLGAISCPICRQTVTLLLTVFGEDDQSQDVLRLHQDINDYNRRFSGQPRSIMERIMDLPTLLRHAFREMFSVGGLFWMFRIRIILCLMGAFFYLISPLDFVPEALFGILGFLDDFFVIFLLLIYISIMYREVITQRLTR
inactive: nilotinib -0.04 | [1] 0 | dasatinib -0.008 | [2] 0.043 | [3] -0.028 | tipifarnib -0.3 | [5] -0.07 | [6] 0.073 | [7] -0.003 | vorinostat 0.004 | silmitasertib 0.169

RBM45 (UniProt Q8IUH3)
UniProt Q8IUH3, sequence (Q8IUH3 whole entry, looked up): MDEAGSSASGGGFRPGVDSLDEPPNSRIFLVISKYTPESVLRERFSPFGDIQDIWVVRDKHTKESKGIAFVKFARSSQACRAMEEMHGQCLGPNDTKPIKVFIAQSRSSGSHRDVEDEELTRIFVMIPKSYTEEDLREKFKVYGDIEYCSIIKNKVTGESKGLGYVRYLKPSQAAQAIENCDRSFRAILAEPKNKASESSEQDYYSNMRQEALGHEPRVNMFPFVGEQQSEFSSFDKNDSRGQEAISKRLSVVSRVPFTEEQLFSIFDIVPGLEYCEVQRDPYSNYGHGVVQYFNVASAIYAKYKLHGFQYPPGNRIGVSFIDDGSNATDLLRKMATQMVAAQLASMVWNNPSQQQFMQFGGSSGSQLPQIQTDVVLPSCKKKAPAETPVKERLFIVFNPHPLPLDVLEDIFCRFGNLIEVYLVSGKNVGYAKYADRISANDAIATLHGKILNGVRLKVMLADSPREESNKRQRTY
inactive: nilotinib 0.051 | [1] -0.077 | [2] 0.143 | quisinostat -0.145 | tipifarnib -0.012 | [4] -0.025 | [5] 0.061 | [8] 0.093

RTTN (UniProt Q86VV8)
UniProt Q86VV8, sequence (Q86VV8 whole entry, looked up): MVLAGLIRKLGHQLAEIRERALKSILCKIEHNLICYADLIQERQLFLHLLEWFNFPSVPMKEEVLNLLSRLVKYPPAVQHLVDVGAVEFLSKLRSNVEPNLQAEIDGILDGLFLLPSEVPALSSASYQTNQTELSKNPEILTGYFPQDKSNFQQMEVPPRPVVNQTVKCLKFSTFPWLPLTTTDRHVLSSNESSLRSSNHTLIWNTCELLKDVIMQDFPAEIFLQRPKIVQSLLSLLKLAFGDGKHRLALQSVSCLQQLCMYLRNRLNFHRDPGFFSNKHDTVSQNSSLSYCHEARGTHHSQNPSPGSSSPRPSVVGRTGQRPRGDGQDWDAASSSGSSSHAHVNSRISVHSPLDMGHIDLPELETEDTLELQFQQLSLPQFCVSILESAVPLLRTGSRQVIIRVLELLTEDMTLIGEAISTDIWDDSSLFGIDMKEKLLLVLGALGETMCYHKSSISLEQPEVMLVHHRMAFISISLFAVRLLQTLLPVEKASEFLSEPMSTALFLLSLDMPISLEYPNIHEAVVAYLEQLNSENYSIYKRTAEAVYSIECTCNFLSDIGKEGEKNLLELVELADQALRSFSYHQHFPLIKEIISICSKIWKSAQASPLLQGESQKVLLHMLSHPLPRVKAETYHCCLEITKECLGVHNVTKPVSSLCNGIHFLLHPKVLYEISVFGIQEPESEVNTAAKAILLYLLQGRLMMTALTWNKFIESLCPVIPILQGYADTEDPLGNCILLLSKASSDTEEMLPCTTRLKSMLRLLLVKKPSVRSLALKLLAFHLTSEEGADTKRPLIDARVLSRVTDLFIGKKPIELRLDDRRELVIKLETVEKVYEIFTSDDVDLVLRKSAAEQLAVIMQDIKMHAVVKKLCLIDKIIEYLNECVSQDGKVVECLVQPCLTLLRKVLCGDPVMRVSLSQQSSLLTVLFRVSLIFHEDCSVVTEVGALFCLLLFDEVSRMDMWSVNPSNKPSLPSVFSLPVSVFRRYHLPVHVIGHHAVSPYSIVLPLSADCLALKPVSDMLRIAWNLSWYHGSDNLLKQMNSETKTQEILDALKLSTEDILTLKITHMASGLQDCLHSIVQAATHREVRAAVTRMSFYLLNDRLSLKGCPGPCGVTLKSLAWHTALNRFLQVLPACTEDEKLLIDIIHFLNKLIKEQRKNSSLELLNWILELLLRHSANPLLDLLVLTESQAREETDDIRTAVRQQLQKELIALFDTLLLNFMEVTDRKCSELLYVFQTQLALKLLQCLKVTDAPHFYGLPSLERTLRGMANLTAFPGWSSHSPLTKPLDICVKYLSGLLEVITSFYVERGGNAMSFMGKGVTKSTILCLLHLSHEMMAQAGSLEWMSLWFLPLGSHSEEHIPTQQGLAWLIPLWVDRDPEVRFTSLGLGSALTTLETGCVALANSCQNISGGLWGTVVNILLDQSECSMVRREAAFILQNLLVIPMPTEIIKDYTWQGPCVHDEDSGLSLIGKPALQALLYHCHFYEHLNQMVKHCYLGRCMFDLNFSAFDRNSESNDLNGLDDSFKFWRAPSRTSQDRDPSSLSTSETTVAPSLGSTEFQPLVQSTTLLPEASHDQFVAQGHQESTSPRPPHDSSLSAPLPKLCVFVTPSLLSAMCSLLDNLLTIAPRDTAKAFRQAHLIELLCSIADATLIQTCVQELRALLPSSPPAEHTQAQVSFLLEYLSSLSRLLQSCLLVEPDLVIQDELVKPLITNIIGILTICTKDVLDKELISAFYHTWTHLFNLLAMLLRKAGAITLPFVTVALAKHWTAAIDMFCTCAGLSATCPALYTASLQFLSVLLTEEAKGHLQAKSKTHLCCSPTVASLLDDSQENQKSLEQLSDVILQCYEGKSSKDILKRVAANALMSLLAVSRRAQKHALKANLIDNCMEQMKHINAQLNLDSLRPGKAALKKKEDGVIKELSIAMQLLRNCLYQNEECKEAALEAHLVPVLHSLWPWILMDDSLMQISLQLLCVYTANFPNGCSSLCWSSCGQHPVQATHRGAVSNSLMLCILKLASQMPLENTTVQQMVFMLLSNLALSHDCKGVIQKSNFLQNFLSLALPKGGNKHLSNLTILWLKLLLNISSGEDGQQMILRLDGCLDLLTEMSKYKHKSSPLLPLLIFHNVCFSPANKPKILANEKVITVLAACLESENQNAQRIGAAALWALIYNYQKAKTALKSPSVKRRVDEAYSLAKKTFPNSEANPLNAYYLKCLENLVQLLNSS
active: vorinostat -0.607
inactive: nilotinib -0.102 | [1] 0.14 | dasatinib -0.086 | [2] -0.003 | [3] -0.161 | tipifarnib -0.069 | [5] -0.282 | [6] 0.216 | [7] -0.14 | silmitasertib 0.138 | entospletinib 0.053

RHBDD1 (UniProt Q8TEB9)
inactive: [5] 0.103 | [7] -0.162 | entospletinib 0.036

RETREG2 (UniProt Q8NC44)
UniProt Q8NC44, sequence (Q8NC44 whole entry, looked up): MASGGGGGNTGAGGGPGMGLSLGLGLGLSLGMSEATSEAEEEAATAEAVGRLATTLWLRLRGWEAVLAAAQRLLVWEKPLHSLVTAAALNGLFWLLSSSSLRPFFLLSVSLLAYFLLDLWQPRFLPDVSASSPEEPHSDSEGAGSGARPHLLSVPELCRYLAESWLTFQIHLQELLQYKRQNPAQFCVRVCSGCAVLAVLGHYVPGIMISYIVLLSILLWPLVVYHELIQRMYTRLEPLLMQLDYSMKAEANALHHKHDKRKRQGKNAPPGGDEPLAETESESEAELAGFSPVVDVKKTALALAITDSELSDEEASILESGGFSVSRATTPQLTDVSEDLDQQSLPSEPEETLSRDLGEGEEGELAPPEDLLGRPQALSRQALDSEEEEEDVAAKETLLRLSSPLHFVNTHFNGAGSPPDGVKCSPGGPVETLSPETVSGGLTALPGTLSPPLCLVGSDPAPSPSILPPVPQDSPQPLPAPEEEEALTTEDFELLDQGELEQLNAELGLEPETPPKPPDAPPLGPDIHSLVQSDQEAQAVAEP
inactive: [1] -0.135 | [2] 0.055 | quisinostat -0.084 | tipifarnib -0.076 | [4] -0.016 | [5] -0.012 | [6] -0.022 | [7] -0.058 | vorinostat 0.023 | silmitasertib 0.015 | [8] -0.007 | entospletinib -0.004
active: nilotinib 0.363

RBM4 isoform 3 (UniProt Q9BWF3)
UniProt Q9BWF3, sequence (Q9BWF3 whole entry, looked up): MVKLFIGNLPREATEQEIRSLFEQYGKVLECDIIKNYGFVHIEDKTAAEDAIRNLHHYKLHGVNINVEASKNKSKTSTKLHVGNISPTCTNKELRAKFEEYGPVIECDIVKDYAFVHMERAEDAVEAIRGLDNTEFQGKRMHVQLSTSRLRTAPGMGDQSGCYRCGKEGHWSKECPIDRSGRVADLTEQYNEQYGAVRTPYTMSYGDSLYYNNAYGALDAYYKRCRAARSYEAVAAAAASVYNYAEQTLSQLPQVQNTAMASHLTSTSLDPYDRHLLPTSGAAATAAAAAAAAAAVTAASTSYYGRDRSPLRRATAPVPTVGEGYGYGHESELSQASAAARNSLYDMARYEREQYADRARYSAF
inactive: quisinostat -0.094 | [4] 0.06 | [8] -0.099

SEC16A isoform 3 (UniProt O15027)
inactive: dasatinib -0.026 | [3] -0.039

SEMA4G isoform 2 (UniProt Q9NTN9)
active: vorinostat -0.513
inactive: dasatinib 0.006 | [3] 0.235 | quisinostat 0.074 | [4] 0.085 | [6] 0.077 | [7] 0.078 | silmitasertib 0.172 | [8] 0.103 | entospletinib -0.09

RNASEH2B, A0A1B0GUE7
inactive: nilotinib -0.01 | [1] 0.037 | [2] 0.211 | tipifarnib 0.067 | [5] 0.035

SAMD4A (UniProt Q9UPU9)
inactive: dasatinib -0.228 | [3] -0.005 | quisinostat -0.069 | [4] 0.058 | [5] -0.023 | [6] 0.012 | [7] -0.038 | silmitasertib 0.027 | [8] 0.014 | entospletinib -0.053
active: vorinostat -0.647

SCNM1 (UniProt Q9BWG6)
inactive: nilotinib -0.078 | [1] -0.045 | dasatinib 0.122 | [2] -0.091 | [3] 0.015 | quisinostat -0.061 | tipifarnib 0.045 | [4] 0.06 | [5] -0.104 | [6] -0.106 | vorinostat -0.13 | silmitasertib -0.102 | [8] -0.082 | entospletinib 0.092

RFWD3 (UniProt Q6PCD5)
active: vorinostat -0.444
inactive: nilotinib 0.042 | [1] -0.066 | dasatinib 0.027 | [2] -0.082 | [3] 0.004 | quisinostat -0.041 | tipifarnib -0.037 | [4] 0.003 | [6] -0.053 | [7] 0.089 | silmitasertib 0.061 | [8] -0.027 | entospletinib 0.043

RAD17 (UniProt O75943)
UniProt O75943, sequence (O75943 whole entry, looked up): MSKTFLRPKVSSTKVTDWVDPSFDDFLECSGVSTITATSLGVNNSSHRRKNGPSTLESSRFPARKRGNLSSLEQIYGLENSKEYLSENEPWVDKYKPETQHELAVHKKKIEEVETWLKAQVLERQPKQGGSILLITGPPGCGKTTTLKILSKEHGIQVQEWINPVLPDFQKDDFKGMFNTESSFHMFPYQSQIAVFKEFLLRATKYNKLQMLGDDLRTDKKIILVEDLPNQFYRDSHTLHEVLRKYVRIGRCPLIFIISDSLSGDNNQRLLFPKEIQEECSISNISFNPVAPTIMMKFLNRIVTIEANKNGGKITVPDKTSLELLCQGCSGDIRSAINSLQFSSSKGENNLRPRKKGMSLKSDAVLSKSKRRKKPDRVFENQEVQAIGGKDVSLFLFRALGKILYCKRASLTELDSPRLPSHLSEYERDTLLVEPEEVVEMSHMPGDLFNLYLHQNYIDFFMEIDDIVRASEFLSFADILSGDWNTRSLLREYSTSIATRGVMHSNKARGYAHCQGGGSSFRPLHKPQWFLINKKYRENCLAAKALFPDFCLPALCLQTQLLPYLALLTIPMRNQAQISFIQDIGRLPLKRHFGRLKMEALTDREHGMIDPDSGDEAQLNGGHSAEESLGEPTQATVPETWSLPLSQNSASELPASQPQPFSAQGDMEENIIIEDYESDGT
inactive: nilotinib -0.027 | [1] 0.073 | dasatinib -0.064 | [2] -0.023 | [3] 0 | quisinostat -0.032 | tipifarnib -0.085 | [4] 0.038 | [7] -0.044 | [8] -0.052 | entospletinib -0.039

RUFY2 isoform 1 (UniProt Q8WXA3)
inactive: nilotinib -0.006 | [1] 0.02 | [2] 0.119 | quisinostat 0.047 | tipifarnib 0.177 | [4] 0.007 | [7] -0.009 | [8] -0.129 | entospletinib -0.014

RALGAPB isoform 3 (UniProt Q86X10)
inactive: dasatinib 0.052 | [3] -0.034 | entospletinib -0.045

ROCK1 (UniProt Q13464)
active: vorinostat -0.211
inactive: nilotinib -0.013 | [1] -0.001 | dasatinib -0.004 | [2] 0.006 | [3] 0.011 | quisinostat -0.01 | tipifarnib 0.001 | [5] 0.009 | [6] 0.013 | [7] 0 | [8] -0.017 | entospletinib -0.016

RNF17 (UniProt Q9BXT8)
inactive: dasatinib -0.055 | [3] 0.061 | quisinostat 0.142 | [4] 0.054 | [5] 0.046 | [6] 0.043 | vorinostat -0.016 | silmitasertib -0.021 | [8] -0.106 | entospletinib 0.107

RFNG (UniProt Q9Y644)
UniProt Q9Y644, sequence (Q9Y644 whole entry, looked up): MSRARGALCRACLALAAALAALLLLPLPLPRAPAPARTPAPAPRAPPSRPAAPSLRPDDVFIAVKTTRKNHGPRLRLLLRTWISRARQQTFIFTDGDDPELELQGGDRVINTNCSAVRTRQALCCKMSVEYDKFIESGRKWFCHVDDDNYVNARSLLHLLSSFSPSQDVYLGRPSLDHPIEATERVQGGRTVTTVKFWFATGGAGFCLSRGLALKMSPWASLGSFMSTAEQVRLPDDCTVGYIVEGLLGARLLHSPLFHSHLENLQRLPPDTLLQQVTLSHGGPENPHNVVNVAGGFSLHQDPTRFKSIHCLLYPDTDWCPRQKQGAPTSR
inactive: nilotinib 0.184 | [1] 0.054 | [2] -0.078 | tipifarnib -0.048

SAP30 (UniProt O75446)
inactive: nilotinib 0.104 | dasatinib -0.063 | [2] -0.124 | [3] 0.012 | quisinostat -0.111 | tipifarnib -0.026 | [4] 0.037 | [5] -0.035 | [7] 0.001 | [8] -0.024 | entospletinib -0.022
active: [1] -0.464
